We go through 99 molecules from PubChem BioAssay AID1220 (Sanford-Burnham Center for Chemical Genomics, 2008).

As a reminder, the inhibition is the drop in the measured response relative to a control, in per cent.

Each structure is given as a SMILES string. The campaign covered roughly 190,000 compounds. About 1,300 (0.68%) were called active. The sample holds actives, similar compounds and a random draw of the others, so the mix is not that of the screen. Rule as the data show it: active = inhibition above about 50%; inactive = the rest.

The target of this test is Mannose-6-phosphate isomerase (Homo sapiens) (UniProt P34949). The test is described as follows: human PMI inhibitors, high substrate, primary screen, biochemical, fluorescence intensity, high mannose 6-phosphate (AID 1220). Conditions: recombinant PMI enzyme, coupled fluorescence intensity; at 20 µM; active compounds read high.
Sequence of Mannose-6-phosphate isomerase (Homo sapiens) (P34949 whole entry, looked up): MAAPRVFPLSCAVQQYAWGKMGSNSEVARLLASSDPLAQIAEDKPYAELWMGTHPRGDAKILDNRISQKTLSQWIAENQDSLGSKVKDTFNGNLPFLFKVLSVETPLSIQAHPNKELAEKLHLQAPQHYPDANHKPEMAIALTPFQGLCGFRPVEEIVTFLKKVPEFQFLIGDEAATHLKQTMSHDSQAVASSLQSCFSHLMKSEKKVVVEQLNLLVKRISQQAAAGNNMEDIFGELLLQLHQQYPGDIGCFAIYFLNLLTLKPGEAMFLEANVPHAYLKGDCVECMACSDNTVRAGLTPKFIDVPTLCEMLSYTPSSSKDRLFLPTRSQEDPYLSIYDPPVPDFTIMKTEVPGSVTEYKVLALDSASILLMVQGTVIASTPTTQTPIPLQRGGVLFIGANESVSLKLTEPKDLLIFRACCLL
On to `Oc1ccc2ccccc2c1/C=N/Nc1ccccc1`, for which the inhibition is -35.6% (inactive).

Take `CCOC(=O)CC1C(=O)NCCN1S(=O)(=O)c1ccccc1` (centres undefined): the inhibition was -2.9% (inactive).

For `O=[N+]([O-])c1ccc(Cl)cc1Sc1ccccn1`, the inhibition is 2.7% (inactive).

With `COc1cccc(CN(C)C(=O)c2cccnc2SC)c1OC`, the inhibition was -6.5% (inactive).

As for `COc1cc(CN2CCN(C(=O)CC(C)C)CC2)cc(OC)c1O`, the inhibition was 55.5% (active).

As to `CCN1C(=O)/C(=C\c2ccc3c(c2)OCO3)C(C(=O)OC)=C1C`, the inhibition was -6.5% (inactive).

Turning to `COc1cccc(CN(c2ccc3c(c2)CCC3)S(=O)(=O)c2ccc(-n3cnnn3)c(OC)c2)c1`, the inhibition is -3.4% (inactive).

For `Cc1cc(NC(=O)NC2(C(F)(F)F)Oc3ccc(Cl)cc3O2)no1` (centres undefined), the inhibition is 12.7% (inactive).

As to `Clc1ccccc1-c1ccc(/C=N/n2cnnc2)o1`, the inhibition is 6.7% (inactive).

For the molecule `Cc1ccc(C2C(C#N)=C(N)N(N(C)C)C3=C2C(=O)CCC3)cc1` (centres undefined), the inhibition was 57.8% (active).

Turning to `COC(=O)/C=C1\N/C(=N\c2nc(C)cc(C)n2)N(c2ccc(C)cc2)C1=O`, the inhibition was -5.3% (inactive).

Regarding `CC(NC(=O)Cc1ccccc1[N+](=O)[O-])c1ccccc1` (centres undefined), the inhibition was 7.4% (inactive).

Regarding `CCOP(=O)(CC(C(C)=O)C(O)c1ccccc1)OCC` (centres undefined), the inhibition was 11.7% (inactive).

With `Cc1c(N=C2C(=O)Nc3ccccc32)c(=O)n(-c2ccccc2)n1C`, the inhibition was 14.2% (inactive).

In the case of `O=C(Nc1ccc(F)cc1)Nc1ccc(N2CCOCC2)c2nonc12`, the inhibition was 38% (inactive).

For the molecule `C/C(=N\NC(=O)CN(c1ccccc1Br)S(C)(=O)=O)c1cccs1`, the inhibition was -17.2% (inactive).

`Cc1ccc(NC(=O)c2ccn(C)n2)c(Br)c1`: the inhibition is 6% (inactive).

For `COc1cc(CN2CCN(c3ccccc3F)CC2)cc(OC)c1O`, the inhibition is 24.9% (inactive).

With `O=C(O)CN1C(=O)/C(=C/c2ccsc2)SC1=S`, the inhibition was -5.3% (inactive).

On to `CCN(CC)c1ccc(C=Nc2ccc(C#N)cc2)c(O)c1`, for which the inhibition is 40.4% (inactive).

On to `Cc1nc(NC(=O)CSc2nnnn2Cc2ccccc2)sc1C`, for which the inhibition is 5.5% (inactive).

In the case of `COc1cc(C(=O)O/N=C2\CCCc3c2ccc(OC)c3[N+](=O)[O-])cc(OC)c1OC`, the inhibition is 13.8% (inactive).

`CNC(=O)CSc1nc(N)c2c3c(sc2n1)CCC3`: the inhibition is 7.8% (inactive).

With `S=C(c1ccc(-c2ccc(Cl)c(Cl)c2)o1)N1CCOCC1`, the inhibition is -7.4% (inactive).

In the case of `COC(=O)c1ccc(CSc2cc(C)c3cc(C)cc(C)c3n2)o1`, the inhibition was -4.5% (inactive).

For `C=CCNC(=O)CN(c1ccccc1OCC)S(=O)(=O)c1ccc(C)cc1`, the inhibition is 9.1% (inactive).

`N#CC1=C(N)OC2=C(C(=O)CCC2)C12CCN(C(=O)OCc1ccccc1)CC2`: the inhibition was -6.7% (inactive).

With `Oc1ccc2ccccc2c1/C=N/c1nccs1`, the inhibition is 62% (active).

Turning to `COc1ccc(O)c(C(c2c(C)[nH][nH]c2=O)c2c(C)[nH][nH]c2=O)c1`, the inhibition was 56.6% (active).

As to `CCc1nc(Nc2ccc3c(c2)OCO3)c2oc3ccccc3c2n1`, the inhibition is 23% (inactive).

Take `COc1cccc2cc(-c3ccnc(N)n3)oc12`: the inhibition was 18.3% (inactive).

As for `COc1ccc(NC(=S)Nc2ncccc2C)c(OC)c1`, the inhibition was 10.1% (inactive).

Consider `O=C(Cc1csc(N2CCOCC2)n1)N/N=C/c1ccc(Cl)cc1Cl`, for which the inhibition is 4.5% (inactive).

Regarding `Fc1ccc(Nc2cccc3nccnc23)cc1`, the inhibition is 26.2% (inactive).

For the molecule `O=C(O)c1cccc(NS(=O)(=O)c2ccc(-c3ccc(S(=O)(=O)Nc4cccc(C(=O)O)c4)cc3)cc2)c1`, the inhibition is 53.1% (active).

For the molecule `O=C(O)c1ccc(COc2ccc3ccccc3c2/C=C2/NC(=O)N(Cc3ccc(F)cc3)C2=O)cc1`, the inhibition was 52.7% (active).

For `CCc1ccc(Oc2cc(C)nc(N)n2)cc1`, the inhibition is -0.3% (inactive).

Regarding `CCOCCn1c(=NC(=O)/C=C/c2ccccc2Cl)sc2cc(NC(C)=O)ccc21`, the inhibition was 2.9% (inactive).

On to `Cc1ccc(C(=O)Oc2ccccc2N2C(=O)C3C4CCC(C4)C3C2=O)cc1` (centres undefined), for which the inhibition was 0.7% (inactive).

For `Cn1nnnc1NCc1ccc(Cl)cc1`, the inhibition was -7.1% (inactive).

`O=[N+]([O-])c1ccc(O)c(C=Nc2ccc3c(c2)OCCO3)c1`: the inhibition is 52.8% (active).

As to `O=C(O)c1ccccc1C(=O)Nc1ccccn1`, the inhibition is 7.2% (inactive).

In the case of `Cc1nnc(C)c2c(C)n(-c3ccccc3N)c(C)c12`, the inhibition is 56.3% (active).

As for `O=C(NCc1cccnc1)c1ccc(COc2ccccc2Br)o1`, the inhibition was 11.6% (inactive).

As to `Cc1ccc(S(=O)(=O)c2c(N)n(CCC(C)C)c3nc4ccccc4nc23)cc1`, the inhibition is 1.8% (inactive).

For the molecule `CN(C)c1ccc(C(=S)N2CCN(c3ccccc3)CC2)cc1`, the inhibition was 8.2% (inactive).

`COc1cccc(=O)c2c(C)n(-c3ccc(C(=O)O)cc3)c(C)c12`: the inhibition was -16.3% (inactive).

For the molecule `COCCCn1[nH]c2c3c(ccc2c1=O)C(=O)c1ccccc1C3=O`, the inhibition was 14.1% (inactive).

On to `O=C(Oc1c(CN2CCOCC2)cc(Cl)c2cccnc12)c1ccccc1F`, for which the inhibition was 51.4% (active).

`CC1=C(C)CC(C(=O)N2CCN(Cc3ccccc3)CC2)C(C(=O)O)C1` (centres undefined): the inhibition is 9.2% (inactive).

On to `COc1cc(Cl)cc2c1Sc1ccccc1/C2=C/CCN(C)C`, for which the inhibition was -9.3% (inactive).

For `COc1ccc(-c2c(C)nn3c(N4CCC(C(=O)NCCN(C)C)CC4)cc(C)nc23)cc1OC`, the inhibition is 5.7% (inactive).

For `CCCCn1c(NS(=O)(=O)c2ccccc2)c(S(=O)(=O)c2ccc(C)cc2)c2nc3ccccc3nc21`, the inhibition is 57.6% (active).

Regarding `CCOc1ccc(-c2nc(C#N)c(NCC(C)C)o2)cc1`, the inhibition was -0.5% (inactive).

For `O=C(NCCc1ccc(Cl)cc1)c1cnc2n(c1=O)CCS2`, the inhibition was 4.8% (inactive).

In the case of `CC(C)CC(=O)NC(=S)Nc1ccc(S(=O)(=O)N2CCCC2)cc1`, the inhibition is -1% (inactive).

In the case of `CCC(C)(C)NC(=O)c1cc(C(=O)OC)cc([N+](=O)[O-])c1`, the inhibition is -6.6% (inactive).

Turning to `CCOC(=O)c1cc(CC)sc1/N=C/c1c(O)ccc2ccccc12`, the inhibition is 60.7% (active).

As to `CC(C)C[C@H](NC(=O)c1nc[nH]c1C(=O)NC(c1ccccc1)c1ccccc1)C(=O)OCc1ccccc1`, the inhibition was 15% (inactive).

With `COC(=O)C1=C(C)N(C)C(=O)NC1c1ccc(O)c(Cl)c1` (centres undefined), the inhibition was 3.8% (inactive).

Turning to `Cc1ccccc1Cn1nnc(-c2ccc3c(c2)OCO3)n1`, the inhibition was 12.9% (inactive).

With `Cc1csc(/C(C#N)=N/O)n1`, the inhibition is 8.3% (inactive).

For `CCCc1ccc(O)c(N=Cc2cc(Br)cc(OCC)c2O)c1`, the inhibition is 53.1% (active).

With `Cc1ccc(-c2ccc(=O)n(CC(=O)NCCCN3CCCCC3C)n2)cc1` (centres undefined), the inhibition is 12.3% (inactive).

Consider `COc1ccc(Nc2ccccc2N)cc1`, for which the inhibition was 3.8% (inactive).

As for `Cc1ccc(N=Cc2cc(Br)cc(Cl)c2O)cc1`, the inhibition is 50.8% (active).

Consider `CCNc1nc(Cl)nc(NCCOc2ccc(C)cc2)n1`, for which the inhibition was 0.4% (inactive).

On to `COC(=O)c1ccc(C)c(N(CCO)CCO)c1`, for which the inhibition is 0.5% (inactive).

As for `CCN=c1scc(-c2ccco2)n1/N=C/c1ccc(O)cc1`, the inhibition is -22.4% (inactive).

Take `CCCOc1ccc(S(=O)(=O)n2cc(Br)c(=O)[nH]c2=O)cc1`: the inhibition was -4.8% (inactive).

For `COc1ccccc1-c1nnc(NC(=O)C(C)Sc2nncn2C)s1` (centres undefined), the inhibition is -2.2% (inactive).

With `CNC(=O)c1ccc(-c2sc3nc(N4CCOCC4)c4c(c3c2N)CC(C)(C)OC4)o1`, the inhibition was 48.4% (inactive).

For `O=C1C2C3C=CC(C3)C2C(=O)N1Cc1ccccc1` (centres undefined), the inhibition was 10% (inactive).

For `Cc1ccc(S(=O)(=O)Oc2ccc(C)cc2/C=N/N=C2\NC(=O)C(C)S2)cc1` (centres undefined), the inhibition was 8.8% (inactive).

As to `Nc1ccc2nc(N3CCOCC3)sc2c1`, the inhibition was 59.7% (active).

Take `O=C(NCc1cccnc1)NC1CCCN1S(=O)(=O)c1ccc(Cl)cc1` (centres undefined): the inhibition is -3.5% (inactive).

Consider `O=S1(=O)NC(=NCCc2ccccn2)c2ccccc21`, for which the inhibition was -6.8% (inactive).

On to `Nc1cc(-c2ccc(Br)cc2)nn1S(=O)(=O)c1cccc2nsnc12`, for which the inhibition was 11.3% (inactive).

In the case of `COC(=O)c1oc2ccc(OC)cc2c1N`, the inhibition is -2.9% (inactive).

With `CN(c1ncc(C(F)(F)F)cc1Cl)N1C(=O)c2cccc([N+](=O)[O-])c2C1=O`, the inhibition was 6.1% (inactive).

For the molecule `O=[N+]([O-])c1ccc(N=Cc2ccc(Br)c([N+](=O)[O-])c2)cc1`, the inhibition is 7.8% (inactive).

For `COc1cc(SC)ccc1C(=O)N1CCN(c2ccccc2)CC1`, the inhibition is 5.9% (inactive).

With `CCCCn1c(=O)[nH]c2nc3cc(N)ccc3nc2c1=O`, the inhibition was 52.5% (active).

Regarding `CS(=O)(=O)c1ccc2nc(N)sc2c1`, the inhibition was 6.1% (inactive).

For the molecule `CC(C)OCCCNc1ncc2c(n1)CC(c1ccccc1)CC2=O` (centres undefined), the inhibition is 53.2% (active).

Regarding `COCCCn1c(=N)c(C(=O)NCC2CCCO2)cc2c(=O)n3ccccc3nc21` (centres undefined), the inhibition is 5.1% (inactive).

In the case of `CCN(C(=O)COc1ccccc1[N+](=O)[O-])C1CCS(=O)(=O)C1` (centres undefined), the inhibition was -4% (inactive).

Turning to `COc1ccc(S(=O)(=O)Nc2cc3c4c(oc3c3ccccc23)CC(C)(C)CC4=O)cc1`, the inhibition was 50.1% (active).

On to `O=C(NCc1ccc(/C=c2\sc3n(c2=O)CCN=3)o1)C(=O)Nc1ccccc1`, for which the inhibition was 50.9% (active).

Take `CCOC(=O)/C(C#N)=C/c1cc2ccccc2nc1Cl`: the inhibition was 21.1% (inactive).

`Cc1cc(NC(=O)c2ccccc2)n(-c2nc3ccccc3[nH]2)n1`: the inhibition was 59.2% (active).

With `Cc1cc(C=NCCO)c(C)n1-c1cc(Cl)ccc1Cl`, the inhibition was 1.2% (inactive).

For the molecule `Cc1cc2nc(CS(=O)(=O)c3ccccc3)cc(=O)n2[nH]1`, the inhibition is 0.1% (inactive).

Turning to `COc1cccc(NC(=O)CNC(=O)c2ccc(C)cc2)c1`, the inhibition was 0.9% (inactive).

For the molecule `COc1ccc2c(C)c(Cc3ccccc3)c(=O)oc2c1OC`, the inhibition was 0.1% (inactive).

In the case of `CS(=O)(=O)N1CCN(c2ccc([N+](=O)[O-])c(SCc3ccco3)c2)CC1`, the inhibition was 43.6% (inactive).

Consider `Cc1ccc2[nH]c3c(c2c1)CCC3=O`, for which the inhibition was 15.5% (inactive).

Turning to `Cc1cccc(NS(=O)(=O)c2cc(C(=O)N3CCOCC3)ccc2Cl)c1`, the inhibition is 6.8% (inactive).

In the case of `CC1(C)CC(=O)C(C=Nc2ccc(NC3=C(C#N)C(=O)CC(C)(C)C3)cc2)=C(O)C1`, the inhibition was 60.4% (active).
